In PubChem BioAssay AID2330 (Broad Institute, 2010):
In all, about 37,000 compounds went through this assay and about 2,800 (7.6%) were called active. Inconclusive results (about 1%) are left out. The full list was thinned out, with actives kept by preference. Unmarked numbers belong to inactive results. Cut-off read from the data, not from the text of the source: active = inhibition above about 80%; inconclusive = no clear call, values can overlap the other calls; inactive = below that.

Assay: NOMO-1 AML cell viability reduction, primary screen, STK33 inhibitor project, CellTiter-Glo luminescence (AID 2330)
Settings: NOMO-1 AML viability, 72 h, stronger effect = higher value, concentration not given here

Row | SMILES | inhibition
1 | O=C(CSc1nnc(-c2ccncc2)n1-c1ccccc1)Nc1ccc(Cl)c(Cl)c1 | 33.8%
2 | COc1ccc(NC(=O)N(C)C[C@@H]2Oc3c(NS(C)(=O)=O)cccc3C(=O)N([C@H](C)CO)C[C@H]2C)cc1 | 12.7%
3 | CC(=O)Nc1ccc(NC(=O)CC2C(=O)Nc3ccccc3N2C(C)=O)cc1 (configuration not stated) | -5.07%
4 | Cc1ccc(S(=O)(=O)Nc2ccc3c(c2)C(=O)N([C@@H](C)CO)C[C@@H](C)[C@H](CN(C)Cc2ccc(C(F)(F)F)cc2)O3)cc1 | 118% (active)
5 | Cc1ccc(Cn2c(NCc3nc4ccccc4n3C)nc3ccccc32)cc1 | 7.82%
6 | CC(C)NC(=O)Nc1ccc2c(c1)C(=O)N([C@H](C)CO)C[C@H](C)[C@@H](CN(C)S(C)(=O)=O)OCCCC[C@@H](C)O2 | 34%
7 | C[C@H]1CN([C@@H](C)CO)C(=O)Cc2cc(NC(=O)Cc3ccccc3)ccc2O[C@@H]1CN(C)Cc1ccc(Cl)c(Cl)c1 | 96.8% (active)
8 | O=C1c2ccccc2C(=O)C1c1cc(=O)[nH]c2c1ccc1ccccc12 | 11.8%
9 | C[C@H]1CN([C@@H](C)CO)C(=O)Cc2cc(NC(=O)Cc3cn(C)c4ccccc34)ccc2O[C@@H]1CN(C)Cc1ccccc1 | 32.3%
10 | C[C@@H]1CN([C@H](C)CO)C(=O)Cc2cc(NC(=O)Cn3cnnn3)ccc2O[C@H]1CN(C)Cc1ccc(C(F)(F)F)cc1 | -4.05%
11 | CC1(C)Cc2c(sc3ncn4nc(COc5ccc(Cl)cc5)nc4c23)C(C)(C)N1 | 142% (active)
12 | Cc1noc(C)c1NC(=O)Nc1ccc2c(c1)C(=O)N([C@@H](C)CO)C[C@H](C)[C@@H](CN(C)C)O2 | 17.2%
13 | Cc1noc(C)c1NC(=O)N(C)C[C@H]1Oc2ccc(NC(=O)Nc3ccc(C(F)(F)F)cc3)cc2CC(=O)N([C@@H](C)CO)C[C@@H]1C | 8.18%
14 | COc1ccc(OC)c(NC(=O)CSc2nc(-c3ccccc3)cc(=O)[nH]2)c1 | 5.5%
15 | Cc1noc(C)c1NC(=O)Nc1ccc2c(c1)CC(=O)N([C@H](C)CO)C[C@@H](C)[C@@H](CN(C)Cc1ccc(C(F)(F)F)cc1)O2 | 25.7%
16 | Cc1ccc(S(=O)(=O)Nc2ccc3c(c2)C(=O)N([C@@H](C)CO)C[C@H](C)[C@H](CN(C)C(=O)Nc2ccc(C(F)(F)F)cc2)O3)cc1 | 4.18%
17 | CN1CCN(C(=O)CCc2nc(-c3ccc(Cl)cc3)no2)CC1 | -5.54%
18 | c1ccc(-n2c(SCc3nc4ccccc4s3)nnc2-c2ccncc2)cc1 | 37.8%
19 | S=c1nc2c(cnn2-c2ccccc2)c(Nc2ccccc2)[nH]1 | 12%
20 | C[C@@H]1CN([C@H](C)CO)C(=O)c2cc(NS(=O)(=O)c3ccc(F)cc3)ccc2O[C@@H]1CN(C)C(=O)Nc1cccc2ccccc12 | 15.5%
21 | Cc1cc(=O)oc2cc(OC(C)C(=O)Nc3ccc(Cl)c(C(F)(F)F)c3)ccc12 (configuration not stated) | 4.93%

Row | SMILES | inhibition
22 | COC(=O)c1ccccc1NC(=O)CN(c1ccc2c(c1)OCCO2)S(C)(=O)=O | -1.24%
23 | C[C@@H]1CN([C@@H](C)CO)C(=O)c2cc(NC(=O)Cc3ccccc3)ccc2O[C@H]1CN(C)Cc1ccc(Cl)c(Cl)c1 | 54.8%
24 | C[C@@H]1CN([C@H](C)CO)C(=O)Cc2cc(NC(=O)Nc3cccc4ccccc34)ccc2O[C@@H]1CN(C)Cc1ccc(C(=O)O)cc1 | 20.5%
25 | COc1ccc(C(C)=O)cc1CSc1nnc(-c2ccc(Br)cc2)n1-c1ccccc1 | 15.8%
26 | COc1ccc(S(=O)(=O)Nc2ccc3c(c2)CC(=O)N([C@@H](C)CO)C[C@@H](C)[C@@H](CN(C)C(=O)Nc2c(C)noc2C)O3)cc1 | -6.01%
27 | Cc1ccc(OCc2n[nH]c(=S)n2C2CCCCC2)c2c1CCC2 | 111% (active)
28 | COC(=O)c1cc(OC)c(OC)cc1NC(=O)c1cc(-c2ccc(C)o2)nc2ccccc12 | 92.8% (active)
29 | Cn1nc(CC(=O)Nc2ccc3c(c2)oc2ccccc23)c2ccccc2c1=O | 37.5%
30 | C=C1C(=O)O[C@@H]2[C@H]3C(CO)=CC(=O)C3=C(C)C[C@H](OC(=O)Cc3ccc(O)cc3)[C@@H]12 | 120% (active)
31 | COc1ccc(NC(=O)Nc2ccc3c(c2)C(=O)N([C@H](C)CO)C[C@H](C)[C@@H](CN(C)C(=O)NC2CCCCC2)OCCCC[C@@H](C)O3)cc1 | -9.45%
32 | C[C@@H]1CN([C@H](C)CO)C(=O)Cc2cc(N(C)C)ccc2O[C@@H]1CN(C)Cc1ccccc1 | 124% (active)
33 | CCc1cc(C(=O)OC)c(NC(=O)CC2Sc3ccc(C(F)(F)F)cc3NC2=O)s1 (configuration not stated) | 43.5%
34 | C[C@@H]1CN([C@@H](C)CO)C(=O)c2cccc(NC(=O)c3cnccn3)c2O[C@H]1CN(C)S(=O)(=O)c1cccs1 | 9.49%
35 | CNC[C@@H]1Oc2ccc(NC(=O)Nc3ccc4c(c3)OCO4)cc2C(=O)N([C@H](C)CO)C[C@@H]1C | 6.4%
36 | C[C@@H]1CN([C@@H](C)CO)C(=O)c2cc(NS(=O)(=O)c3cn(C)cn3)ccc2O[C@@H]1CN(C)Cc1ccc(C(=O)Nc2ccccc2N)cc1 | 5.34%
37 | C[C@H]1CN([C@@H](C)CO)C(=O)Cc2cc(NC(=O)Nc3ccc(C(F)(F)F)cc3)ccc2O[C@H]1CN(C)Cc1ccc(C(=O)O)cc1 | 12.6%
38 | C[C@H](CO)N1C[C@H](C)[C@@H](CN(C)C(=O)Nc2ccc3c(c2)OCO3)Oc2c(cccc2N(C)C)C1=O | 13.3%
39 | COc1ccc(NC(=O)N(C)C[C@@H]2OCCCC[C@@H](C)Oc3ccc(NC(=O)NC4CCCCC4)cc3C(=O)N([C@H](C)CO)C[C@@H]2C)cc1 | -2.15%
40 | C[C@H](CO)N1C[C@H](C)[C@@H](CN(C)Cc2ccc(C(F)(F)F)cc2)Oc2c(NC(=O)NC3CCCCC3)cccc2C1=O | 83.9% (active)
41 | COc1ccc(S(=O)(=O)Nc2ccc3c(c2)CC(=O)N([C@H](C)CO)C[C@H](C)[C@H](CN(C)Cc2ccc(C(F)(F)F)cc2)O3)cc1 | 125% (active)
42 | CC(C)(C)c1nc(=S)[nH][nH]1 | 17.3%

Row | SMILES | inhibition
43 | COc1ccc(S(=O)(=O)Nc2ccc3c(c2)C(=O)N([C@H](C)CO)C[C@H](C)[C@H](CN(C)Cc2ccc(C(F)(F)F)cc2)O3)cc1 | 51.7%
44 | Cc1ccc(S(=O)(=O)Nc2ccc3c(c2)CC(=O)N([C@@H](C)CO)C[C@@H](C)[C@@H](CN(C)S(=O)(=O)c2ccccc2)O3)cc1 | 5.59%
45 | C[C@@H]1CN([C@H](C)CO)C(=O)Cc2cc(NC(=O)Nc3ccc(C(F)(F)F)cc3)ccc2O[C@H]1CN(C)Cc1ccc(-c2ccccc2)cc1 | 128% (active)
46 | COc1cc(NC(=O)COc2ccc(Cl)cc2C)c(OC)cc1Cl | -5.6%
47 | COc1ccc(NC(=O)Nc2nn(Cc3ccc(Cl)cc3Cl)cc2Br)cc1OC | 39.9%
48 | C[C@H]1CN([C@@H](C)CO)C(=O)c2cccc(NS(=O)(=O)c3ccc(Cl)cc3)c2O[C@@H]1CN(C)Cc1ccc(Oc2ccccc2)cc1 | 44.7%
49 | COC(=O)c1cc(C)sc1NC(=S)Nc1ncn(Cc2ccc(F)cc2Cl)n1 | 109% (active)
50 | Cc1c(C(=O)N2CCOCC2)[nH]c2ccc(OCc3ccccc3)cc12 | 34.1%
51 | O=C(Oc1ccccc1)c1cccc(COC(=O)c2cc3ccccc3oc2=O)c1 | 5.03%
52 | COC(=O)CSc1nnc(-c2ccc(Cl)cc2)n1-c1ccc(Br)cc1 | 95.1% (active)
53 | C[C@@H]1CN([C@@H](C)CO)C(=O)c2cccc(NC(=O)c3ccncc3)c2O[C@@H]1CN(C)CC1CC1 | 4.97%
54 | C[C@H]1CN([C@@H](C)CO)C(=O)c2cc(NC(=O)Cc3cn(C)c4ccccc34)ccc2O[C@H]1CN(C)CC1CCCCC1 | 15%
55 | CCOc1cc(S(=O)(=O)NC2CC(C)(C)NC(C)(C)C2)ccc1F | -9.77%
56 | Cc1ccc(OCC(=O)Nc2cccc(NC(=O)c3ccco3)c2)cc1C | 30.6%
57 | COc1ccc(CN(C)C[C@H]2Oc3c(NC(=O)C4CC4)cccc3C(=O)N([C@@H](C)CO)C[C@H]2C)cc1 | -16.6%
58 | CCN1CCN(S(=O)(=O)c2cc(OCC(N)=O)c(C)cc2Cl)CC1 | 12.8%
59 | Cc1cc(Cl)c(S(=O)(=O)Nc2ccc3c(c2)OCCO3)cc1OCC(N)=O | 20.2%
60 | C[C@H](CO)N1C[C@H](C)[C@H](CN(C)S(=O)(=O)c2ccc(Cl)cc2)Oc2c(NS(C)(=O)=O)cccc2C1=O | 9.14%
61 | C[C@@H]1CN([C@H](C)CO)C(=O)c2cccc(NC(=O)Nc3ccccc3)c2O[C@H]1CN(C)Cc1ccccc1 | 75.5%
62 | CC1CCCCC1NC(=O)CSc1nnc(N)s1 (configuration not stated) | 13.1%
63 | C[C@H](CO)N1C[C@H](C)[C@H](CN(C)Cc2ccncc2)Oc2ccc(NC(=O)Cc3cn(C)c4ccccc34)cc2CC1=O | 6.89%

Row | SMILES | inhibition
64 | O=C(NCc1cccnc1)c1cnn2c(C(F)F)cc(-c3ccccc3)nc12 | 11%
65 | COC(=O)C1=C[C@H](O[C@@H]2O[C@H](CO)[C@@H](O)[C@H](O)[C@H]2O)C[C@H]2[C@]3(C)C[C@@H](c4ccoc4)OC(=O)[C@H]3CC[C@@]12C | 22.8%
66 | NC(=O)CSc1nnc(-c2ccccc2F)n1-c1ccccc1 | 26.5%
67 | CCOC(=O)c1cnc2cc(C(F)(F)F)ccc2c1N1CCCCCC1 | 13.2%
68 | COc1cc(NC(=O)COc2ccc(Br)cc2)ccc1NC(=O)c1ccccc1Cl | 13.7%
69 | CC(Sc1nc2ccccc2[nH]1)c1nc2ccccc2[nH]1 (configuration not stated) | 4.08%
70 | CCN1CCN(C(=O)N[C@@H](C(=O)N[C@@H]2C(=O)N3C(C(=O)O)=C(CSc4nnnn4C)CS[C@H]23)c2ccc(O)cc2)C(=O)C1=O | 16.9%
71 | COC(=O)c1cc(OC)c(OC)cc1NC(=O)COc1ccccc1Cl | -12.9%
72 | N=c1n(CC(=O)c2ccc(Cl)c(Cl)c2)c2ccccc2n1Cc1ccccc1 | 92.6% (active)
73 | O=C(CSc1nnc2c(n1)[nH]c1ccccc12)Nc1cccc(C(F)(F)F)c1 | 112% (active)
74 | CC(C)NC(=O)N(C)C[C@H]1Oc2c(NS(C)(=O)=O)cccc2C(=O)N([C@@H](C)CO)C[C@H]1C | 12.9%
75 | C[C@@H]1CN([C@H](C)CO)C(=O)c2cccc(NC(=O)Nc3ccc(F)cc3)c2O[C@@H]1CN(C)Cc1ccc(C(F)(F)F)cc1 | 35.7%
76 | C[C@H]1CN([C@@H](C)CO)C(=O)c2cc(NC(=O)c3ccncc3)ccc2O[C@H]1CN(C)Cc1ccc(C(=O)Nc2ccccc2N)cc1 | 107% (active)
77 | C[C@H]1CN([C@@H](C)CO)C(=O)c2cccc(NC(=O)C3CCCCC3)c2O[C@H]1CN(C)C(=O)NC1CCCCC1 | -16%
78 | CCCc1nc2c(C)cc(-c3nc4ccccc4n3C)cc2n1Cc1ccc(-c2ccccc2C(=O)O)cc1 | 0.908%
79 | CN1C(=O)C(O)(CC(=O)c2ccco2)c2cc([N+](=O)[O-])ccc21 (configuration not stated) | 36.2%
80 | Cn1nnc2cc(C(=O)N(CCO)c3ccccc3)ccc21 | -5.36%
81 | COc1ccc(CCn2c(C)nc(=O)c(-c3ccccc3)c2C)cc1OC | 2.96%
82 | COc1ccc(NC(=O)C(=O)NCC(=O)Nc2cccc(C(F)(F)F)c2)cc1 | 14%
